From PubChem BioAssay
Hsp90 Hop PPI = qHTS Assay for Disrupters of an Hsp90 Co-Chaperone Interaction. AlphaScreen TPR2A-His6 binding biotin-Hsp90 C-terminal peptide. Potency, µM (titrated, usually from 57 µM), for inactives: at the top dose activity change, negative = inhibition. hit rate 0.44% among 71,000; active = well fitted curve in either direction with a large enough effect; inconclusive = small, poorly fitted or top-dose-only effect, or another doubt; also: % is scaled to controls: 0 for no effect and ±100 for the full control effect
15-hLO-2 inh = qHTS Assay for Inhibitors of 15-hLO-2 (15-human lipoxygenase 2). AID 881, 2007. purified 15hLO-2, xylenol orange hydroperoxide absorbance. Potency, µM (titrated, usually from 57.1 µM), for inactives: at the highest dose activity change, negative = inhibition, usual class: inhibitors. Polyunsaturated fatty acid lipoxygenase ALOX15B (Homo sapiens), O15296. hit rate 0.56% among 110,000; also: % is scaled to controls: 0 for no effect and ±100 for the full control effect; nearly all actives have a fitted effect of over 60% in size
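Screening format was qHTS against 50 nM purified 15hLO-2 in Hepes pH 7.5 with detergent. Activity follows hydroperoxide formation from 45 uM arachidonic acid, measured as 573:405 nm absorbance ratio of the ferric-xylenol orange complex.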
Caspase-7 inhib = qHTS Assay for Allosteric/Competitive Inhibitors of Caspase-7 | recombinant caspase-7, Ac-DEVD-AFC fluorescence rate | Potency, µM (highest dose often 57.5 µM), without a hit: top-dose activity change, negative = inhibition, hits mostly inhibitors | P55210 | AID 889, 2007 | hit rate 0.02% among 75,000; active = well fitted inhibition curve with a large enough effect in the main read-out, with a control signal flat, not every such curve was filed as active; inconclusive = small, poorly fitted or top-dose-only effect, or a change in a side signal; also: % of control where 0% means no effect
Caspase-1 inhib = qHTS Assay for Allosteric/Competitive Inhibitors of Caspase-1; P29466; Caspase-1 enzyme, Ac-WEHD-AFC fluorogenic rate; Potency, µM (highest dose often 57.5 µM), without a hit: at the highest dose activity change, negative = inhibition, usual class: inhibitors; hit rate 0.03% among 75,000; AID 900, 2007;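 also: plate controls were vehicle for no effect and no substrate for full effect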
15-hLO inh = qHTS Assay for Inhibitors of 15-hLO (15-human lipoxygenase) | Potency, µM (titrated, usually from 57.1 µM), inactives show top-dose activity change, negative = inhibition, hits mostly inhibitors | Polyunsaturated fatty acid lipoxygenase ALOX15 (Homo sapiens), P16050 | purified 15hLO-1, xylenol orange hydroperoxide absorbance | hit rate 1.4% among 74,000 | AID 887, 2007; also: % is scaled to controls: 0 for no effect and ±100 for the full control effect; nearly all actives have a fitted effect of over 55% in size
Target sequence (P16050 whole entry, looked up): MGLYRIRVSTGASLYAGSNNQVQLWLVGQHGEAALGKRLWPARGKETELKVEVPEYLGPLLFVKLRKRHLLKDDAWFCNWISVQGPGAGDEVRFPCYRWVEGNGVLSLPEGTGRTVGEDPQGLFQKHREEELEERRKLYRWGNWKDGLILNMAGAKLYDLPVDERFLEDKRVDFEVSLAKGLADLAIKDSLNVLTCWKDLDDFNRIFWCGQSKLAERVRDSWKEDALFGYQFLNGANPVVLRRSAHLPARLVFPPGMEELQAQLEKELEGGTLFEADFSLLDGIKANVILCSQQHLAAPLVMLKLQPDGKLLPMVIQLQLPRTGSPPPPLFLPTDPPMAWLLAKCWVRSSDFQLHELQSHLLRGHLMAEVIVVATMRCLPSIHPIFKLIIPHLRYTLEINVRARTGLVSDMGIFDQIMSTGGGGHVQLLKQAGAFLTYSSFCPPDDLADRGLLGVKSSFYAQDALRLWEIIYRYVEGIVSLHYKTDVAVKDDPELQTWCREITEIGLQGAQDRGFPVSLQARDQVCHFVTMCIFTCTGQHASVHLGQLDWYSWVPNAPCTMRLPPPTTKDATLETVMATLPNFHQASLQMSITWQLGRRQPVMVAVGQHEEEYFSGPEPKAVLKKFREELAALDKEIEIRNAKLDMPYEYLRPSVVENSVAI
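Inhibition is scored from a chromogenic endpoint. After 15 min enzyme-compound contact, arachidonic acid (50 uM final) reacts 6 min with 40 nM 15hLO-1 at room temperature, then Fe-XO reagent is added for 30 min and absorbance ratio recorded.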
Tau fil binding = qHTS Assay for Tau Filament Binding. recombinant tau filaments, thioflavin S fluorescence, 15 h; filaments grown with octadecylsulfate alongside compound. Microtubule-associated protein tau (Homo sapiens), P10636. Potency, µM (series often up to 57.1 µM), inactives show at the highest dose activity change, negative = inhibition. hit rate 2% among 71,000;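 also: % is scaled to controls: 0 for no effect and ±100 for the full control effect; actives lower thioflavin S fluorescence by blocking filaments or displacing dye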
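Tau 2 uM in ThS buffer dispensed; compound added; 60 uM ODS added (finals 1 uM tau, 30 uM ODS); 15 h 37 C; fluor ex450/em510.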
Numbers without * were called inactive; ? = inconclusive; . = no result given; ! = not confirmed by another sample; [ ] = remark or other dose. Hits are enriched below; roughly 2.4% of the tested compounds scored in any of these assays. Unless noted, calls follow the shape of the dose curve; as a rule, active = well fitted curve in the direction sought with a large enough effect; inconclusive = small, poorly fitted or top-dose-only effect, or another doubt; inactive = no such curve, though single readings can be large; an effect the other way counts as inactive or inconclusive. Potency is read from the fitted curve at half-maximal effect.

SMILES	Hsp90 Hop PPI	15-hLO-2 inh	Caspase-7 inhib	Caspase-1 inhib	15-hLO inh	Tau fil binding
CCOC(=O)CN1CC23C=CC(O2)C(C(=O)Nc2ccc(OC)cc2OC)C3C1=O (stereo not drawn)	-3%	.	-1%	-4%	-3%	-10%
CS(=O)(=O)N1CCC2(CCCN(C(=O)Nc3cccc(F)c3)C2)CC1	4%	11%	-2%	1%	?	7%
CC(/C=C/C=C(C)/C=C/C(=O)O)=C\C=C\C=C(C)\C=C\C=C(C)\C=C\C(=O)O	0%	?	-7%	-4%	?	3.2µM*
Cc1cccc(NC(=O)CN2C(=O)COc3ccc(Cl)cc32)c1	?	-5%	1%	2%	5µM*	-7%
Cn1c(CNc2ccc(Cl)cc2)nc2ccccc21	-5%	43%	1%	-2%	11%	-5%
CCOC(=O)Nc1ccc2c(c1)N(C(=O)CCN1CCN(C)CC1)c1ccccc1S2	.	61%	.	.	.	.
N#C/C(=C\N1CCOCC1)c1ccccc1	.	-5%	.	.	.	.
O=C(Nc1cccc(Oc2ccc3c(c2)C(=O)NC3=O)c1)c1ccco1	-8%	-10%[11.4 µM]	0%	0%	16µM*	25µM*
C=Cc1c(C)/c2[n-]/c1=C\c1[n-]c(c(CC)c1C)/C=c1\[n-]c3c(c1C)C(=O)C(C(=O)[O-])C=3c1[n-]c(c(C)c1CCC(=O)[O-])\C=2.[Cu].[Na+].[Na+] (stereo not drawn)	.	7.9µM*	-18%	-12%	6.3µM*	.
O=C(NC(=S)Nc1ccc(N2CCCCC2)c(Cl)c1)c1ccc2c(c1)OCCO2	.	10µM*	.	.	.	.
O=C(Oc1ccccc1)N1CCN(c2ccc(F)cc2)CC1	?	-1%	0%	2%	?	-12%[11.4 µM]
S=c1nc[nH]c2nc[nH]c12	.	7%	0%	0%	-23%	.
Cn1c(SCC(=O)Nc2ccc(N3CCOCC3)c(Cl)c2)nnc1-c1ccccc1	-8%	.	-1%	-3%	4%	10µM*
CC(C)c1cc(C(=O)Nc2ccc3c(c2)OCO3)no1	-6%	-3%	-5%	1%	-11%	13µM*
Cc1cc(C)nc(SCC(=O)c2cc3ccccc3oc2=O)n1	-6%	-8%	0%	-1%	-15%	-18%
O=C(NCc1ccco1)c1ccc2nc3sc4c(c3c(=O)n2c1)CCCC4	-3%	?	?	.	32µM*	-10%
Cc1ccc([N+](=O)[O-])cc1S(=O)(=O)N(C)C	.	12%	-2%	-1%	25µM*!	.
O=C(C1CCCCC1)N1CCC(c2nc3c(nnn3Cc3ccccc3Cl)c(=O)[nH]2)CC1	-1%	.	?	0%	-12%	48%
CCCn1c(C)nc2c(NCCN(C(C)C)C(C)C)nc(C)nc21	-4%	14%	0%	1%	-11%	0%
Cn1c(=O)c(-c2ccc(Cl)cc2)nc2cnc(N3CCNCC3)nc21	2%	27%	?	.	?	128%
N#Cc1c(/N=C/c2ccco2)sc2c1CCCCC2	-27%	-21%	1%	-3%	-24%	16µM*
O=C(CSc1nnc(-c2ccccc2)o1)c1ccc2c(c1)OCCO2	2%	-9%	-1%	-1%	4%	18%
CN(C)S(=O)(=O)c1ccc(Nc2ccc(O)c3c2C(=O)c2c([N+](=O)[O-])ccc(O)c2C3=O)cc1	?	-15%[11.4 µM]	-7%[11.5 µM]	0%[11.5 µM]	3%[11.4 µM]	1µM*
C=CCn1c(CCC(=O)O)ccc1-c1ccc(OC)cc1	-3%	-7%	-18%	-15%	13µM*	-7%
CC(=O)O[C@H](CC(=O)O)C[N+](C)(C)C	-6%	14%	-4%	-1%	-24%[25.6 µM]	40µM*
SMILES	Hsp90 Hop PPI	15-hLO-2 inh	Caspase-7 inhib	Caspase-1 inhib	15-hLO inh	Tau fil binding
CC(=NCCCn1ccnc1)C1=C(O)c2ccccc2C1=O	13µM*	17%	-2%	0%	17%	-13%
COc1ccc(S(=O)(=O)Nc2cc(Sc3ncn[nH]3)c(O)c3ccccc23)cc1	.	4µM*	.	.	.	.
O=C(c1ccc2nc(-c3ccco3)c(-c3ccco3)nc2c1)N1CCN(c2ccccc2)CC1	?	5%[2.29 µM]	?	.	3.2µM*	1µM*
O=C(CSc1nnnn1-c1ccccc1)Nc1ncc2c(n1)CC(c1ccco1)CC2=O (stereo not drawn)	.	0%	-9%	-4%	-9%	.
COC(=O)C1=CN(CCCN2CCCC2=O)C=C(C(=O)OC)C1c1cccs1	1%	-2%	?	.	11%	-8%
CCCN(CCC)S(=O)(=O)c1ccc(NS(C)(=O)=O)cc1	1%	0%	0%	0%	-1%	-9%
Cc1ccc(O)c(-c2cc3ccccc3[nH]2)c1	-13%[11 µM]	-14%	-3%	-3%	?	2.5µM*
CSc1nnc(-c2ccco2)c(-c2ccco2)n1	-5%	-18%	-9%	-12%	2µM*	-24%
COC(=O)C(Sc1nc(C)cc(C)c1C#N)c1ccccc1 (stereo not drawn)	.	-5%	.	.	.	.
CC(C)CNC(=S)NC1CC2CCCC(C1)N2Cc1ccco1 (stereo not drawn)	.	-2%	.	.	.	.
CN(C)CCCN1C(=O)C(=O)/C(=C(/O)c2ccc3c(c2)OCCO3)C1c1ccccn1 (stereo not drawn)	-5%	.	-1%	-5%	6%	-14%
N.N.O=C(O)C1(C(=O)O)CCC1.[Pt]	?	-6%	?	?	0.63µM*	1%
COc1ccc(N2CCN(C(=O)c3ccc(NS(=O)(=O)c4ccc(F)cc4)cc3)CC2)cc1	-22%	-7%	-1%	-5%	?	16µM*
CN1CCN(c2ncc3nc(-c4ccc(Cl)cc4)c(=O)n(C)c3n2)CC1	2%	10%	?	.	-3%	3.2µM*
O=C(CSc1nnc(CNC(=O)c2cccs2)o1)NCc1ccc(F)cc1	?	0%	1%	-3%	5%	-7%
Cc1cc(C(=O)CSc2nnc(C3COc4ccccc4O3)n2C)c(C)n1-c1ccc(F)cc1 (stereo not drawn)	-9%	9%	-2%	-1%	?	12%
O=C(Nc1ccc(N2CCN(c3ccc(O)cc3)CC2)cc1)Oc1ccccc1	-10%	-27%	-7%	-6%	-16%	2µM*
N=c1n(CCN2CCCC2)c2ccccc2n1CC(O)c1ccco1 (stereo not drawn)	-6%	56%	1%	-2%	9%	12%
Cc1ccc2[nH]c3nc(SCCN4CCOCC4)nnc3c2c1	-4%	-14%	-1%	-2%	2.5µM*	16%
